Bioassay records: PubChem BioAssay, The Scripps Research Institute Molecular Screening Center
Rows were chosen to be rich in hits. Some 1.2% of all compounds tested hit in one or more screens of this group.
S1P2 agonist = S1P2 receptor agonists, primary screen, cell-based. Sphingosine 1-phosphate receptor 2 (Homo sapiens), O95136. S1P2-expressing cell line, agonist reporter read-out. activation, % at 4.5 µM. actives 0.46% (n = 97,000); in the data active means activation above about 16%;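 further: 0% = vehicle low control and 100% = maximal reference agonist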
Target sequence (O95136 whole entry, looked up): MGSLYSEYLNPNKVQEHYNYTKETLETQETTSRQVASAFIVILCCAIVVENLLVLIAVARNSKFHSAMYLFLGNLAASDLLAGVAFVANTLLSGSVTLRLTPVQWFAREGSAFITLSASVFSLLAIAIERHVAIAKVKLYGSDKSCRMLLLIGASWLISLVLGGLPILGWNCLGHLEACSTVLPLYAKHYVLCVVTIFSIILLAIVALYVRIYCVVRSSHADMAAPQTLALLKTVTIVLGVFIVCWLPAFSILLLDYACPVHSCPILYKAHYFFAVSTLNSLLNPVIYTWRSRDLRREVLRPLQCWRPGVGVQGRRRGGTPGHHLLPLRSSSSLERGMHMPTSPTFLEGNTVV
GALR2 agonist = GALR2 receptor agonists, primary screen, cell-based; actives 0.48% (n = 140,000); activation, % (concentration not given with the values); GALR2-expressing cells, agonist activation read-out; Galanin receptor type 2 (Homo sapiens), O43603; AID 803, 2007; in the data active means activation above about 5%, passing the limit was not always enough;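 further: 0% = vehicle buffer wells and 100% = reference agonist at full effect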
GALR2 antag = GALR2 antagonists in receptor-expressing cells, primary screen; Galanin receptor type 2 (Homo sapiens), O43603; antagonist mode; inhibition, % at 4 µM; actives 0.39% (n = 140,000);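 further: cells stimulated with galanin 1-16 at roughly its EC80; 0% = agonist challenge control and 100% = basal control without agonist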
S1P2 antag = human S1P2 receptor antagonists, primary screen, cell-based. cell-based S1P2 antagonist assay, inhibition at 5 uM. inhibition, % at 5 µM. actives 0.21% (n = 97,000); in the data active means inhibition above about 45%;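 further: CRE beta-lactamase reporter cells expressing human S1P2 stimulated with S1P; 0% = agonist at EC80 alone and 100% = agonist plus reference antagonist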
GALR2 agon conf = GALR2 agonists, retest of hits, confirmation, cell-based | shares compounds with GALR2 agonist | GALR2-expressing cells, agonist activation | activation, % at 5.6 µM | actives 10% (n = 460); in the data active means activation above about 8.4%;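 further: 0% = buffer-only vehicle wells and 100% = full reference agonist response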
BLA activ ctr = activators of NFAT-driven beta-lactamase reporter, confirmation, counter-screen for GALR2 agonist project, CHO NFAT-bla cells, FRET readout | beta-lactamase FRET activation | shares compounds with GALR2 agonist | AID 865, 2007 | activation, % at 5.6 µM | actives 10% (n = 460);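 active means activation above the screen-wide mean activation plus 3 SD, cut at about 8% in these data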;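 further: 0% = DMSO with PBS wells and 100% = thapsigargin positive control wells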
GALR2 blk conf = GALR2 antagonists, retest of hits, confirmation, cell-based; inhibition, % at 4 µM; shares compounds with GALR2 antag; AID 866, 2007; GALR2-expressing cells, antagonist mode, inhibition; actives 60% (n = 480);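 further: cells stimulated with galanin at about its EC80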
BLA inh counter = inhibitors of NFAT-driven beta-lactamase reporter, confirmation, counter-screen for GALR2 antagonist project, CHO NFAT-bla cells, FRET readout. inhibition, % at 4.2 µM. actives 36% (n = 480). AID 867, 2007. thapsigargin-stimulated. shares compounds with GALR2 antag;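 active means inhibition above the mean inhibition across tested compounds plus 3 SD, cut at about 27% in these data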;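 further: 0% = 500 nM thapsigargin stimulated wells and 100% = unstimulated BSA only wells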
The depositor's hits bear a star; . = not tested or not shown. Unless noted, no stated cut-off is given here; in the data, active means inhibition above about 27%; inactive means the rest.

SMILES	S1P2 agonist	GALR2 agonist	GALR2 antag	S1P2 antag	GALR2 blk conf	BLA inh counter	others
CCNC(=O)c1cc2c(=O)n3cccc(C)c3nc2n(CCc2ccccc2)c1=N	-4	0	4	0	.	.
O=C(Cn1ncc(Cl)c(Cl)c1=O)N1CCN(S(=O)(=O)c2ccc3ccccc3c2)CC1	.	-1	29*	.	56*	2
O=C(CSc1nncs1)N1c2ccccc2Sc2ccccc21	.	-1	29*	.	20	2
CCOC(=O)c1nn(-c2ccccc2)c2nnc(Cc3ccccc3)c(=O)n12	.	0	3	.	.	.
CCNC(=S)N(Cc1ccc2c(c1)OCO2)C1CC(=O)N(c2ccc(F)cc2)C1=O (centres undefined)	-7	11	1	-2	.	.	GALR2 agon conf=-1;BLA activ ctr=-2
Fc1ccc(/C=N/NC(=S)Nc2ccc(Cl)cc2)cc1F	.	0	6	.	.	.
COC(=O)N/N=C/c1cn(CC(C)COc2ccccc2)c2ccccc12 (centres undefined)	.	0	5	.	.	.
COc1ccc(Nc2nc(N3CCCC3)c3ccccc3n2)cc1	.	1	30*	.	36*	14
Cc1nc2ccccc2cc1OCc1ccccc1	-2	-1	24	31	.	.
CCc1ccccc1NC(=O)CN(C)C(=O)Cn1ncc(Cl)c(Cl)c1=O	.	-2	78*	.	75*	23
CCC1=Nc2cc(C(=O)NCCCOC)ccc2Sc2ccccc21	-1	-2	5	-2	.	.
Cc1ccc(C(=O)NCCn2c(N)c(C#N)c3nc4ccccc4nc32)cc1	.	2	0	.	.	.
CC(=O)Nc1nc2n(n1)C(c1ccc(F)cc1)C=C(c1ccccc1)N2 (centres undefined)	-9	-2	31*	56*	28*	45*
CCOC(=O)C(NC(=O)c1ccccc1)=C(C)C	-2	11	-2	-9	.	.	GALR2 agon conf=-1;BLA activ ctr=-3
O=C1CC(NCCC2=CCCCC2)C(=O)N1c1cccc(Cl)c1Cl (centres undefined)	-8	-2	-3	2	.	.
Cc1[nH]c2ccccc2c1-c1nc2ccccc2[nH]1	.	-2	42*	.	49*	11
COc1ccc(CCNc2c(C)c(C)nc3ncnn23)cc1	-9	-1	31*	69*	39*	9
Oc1c(Cl)cccc1C=Nc1cc(C(F)(F)F)ccc1N1CCCC1	-4	-2	32*	8	16	17
Cc1ccccc1NC(=O)C(=O)NCc1ccccn1	-3	-3	-1	3	.	.
COC(=O)C[N+](C)(C)CC#Cc1ccccc1	.	-2	6	.	.	.
CC(C)OC(=O)c1c(N)n(CCCN2CCOCC2)c2nc3ccccc3nc12	1	3	0	-29	.	.
Cc1ccccc1NC1=C/C(=N\S(=O)(=O)c2cccs2)c2ccccc2C1=O	8	5	63*	41	44*	59*
CCOC(=O)c1c(C)nc2sc(C(=O)Nc3ccc(C(C)=O)cc3)c(N)c2c1-c1ccc(OC)cc1	-7	2	30*	27	20	38*
COc1ccc(/C=N/NC(=O)C[n+]2ccccc2)c(OC)c1OC	.	-1	7	.	.	.
Cc1ccc(Nc2ccc(S(=O)(=O)N3CCOCC3)cc2[N+](=O)[O-])cc1C	.	-2	11	.	.	.
SMILES	S1P2 agonist	GALR2 agonist	GALR2 antag	S1P2 antag	GALR2 blk conf	BLA inh counter	others
Cc1ccc2nsnc2c1NC(=O)c1ccc(-c2cc(Cl)ccc2Cl)o1	4	10	38*	28	23	21	GALR2 agon conf=11*;BLA activ ctr=3
S=C(Nc1cccc(Cl)c1)Nc1cccc2cnccc12	.	-1	30*	.	22	11
Cc1ccc2c(Cl)c(C(=O)Nc3cc(C)on3)sc2c1	-3	-2	29*	5	10	11
CCOC(=O)c1ccc(NC(=O)Cn2ncc(Cl)c(Cl)c2=O)cc1	.	0	82*	.	67*	48*
CCC1=Nc2cc(C(=O)NCc3ccco3)ccc2Sc2ccc(C)cc21	.	1	31*	.	11	18
Cc1ccc(NC(=O)/C=C/c2ccco2)nc1	.	0	34*	.	23	48*
Cc1ccc(-n2nc(C(=O)NCc3ccc(C)o3)c3c4ccccc4n(C)c3c2=O)cc1	1	14*	-17	3	.	.	GALR2 agon conf=0;BLA activ ctr=-2
CCN(CC)c1ccc(/C=C(\C#N)C(=O)c2ccc(Br)cc2)cc1	.	0	-6	.	.	.
O=C(CCl)N(c1ccccc1)c1c[nH]c2ccccc12	-8	-3	37*	27	38*	18
Cc1c(Cl)cccc1NC(=O)CCC(=O)NNC(=O)c1ccco1	-4	-1	2	11	.	.
Cc1ccc(S(=O)(=O)N(CC(=O)N2CCN(c3ccc(F)cc3)CC2)C2CCCCC2)cc1	-7	-1	-5	5	.	.
COC(=O)Cc1c(C)c2ccc(OC(=O)c3ccco3)cc2oc1=O	2	3	-2	2	.	.
Cc1cccc(OCC(O)CN2CC3(C)CC2CC(C)(C)C3)c1 (centres undefined)	.	6.8*	4	.	.	.
CSc1nnc(-c2ccccc2)o1	-4	-2	-7	19	.	.
Cc1[nH]nc(N=CC2=C(O)CC(c3ccco3)CC2=O)c1-c1ccccc1 (centres undefined)	1	0	3	-6	.	.
Nc1nonc1C(=O)NCCNCc1cc(Br)ccc1OCc1ccccc1F	-3	-2	32*	73*	33*	52*
CCSc1nnc(NC(=O)C(CC)(C(F)(F)F)C(F)(F)F)s1	-1	-2	28*	-3	2	-2
Cc1ncsc1CCOC(=O)C1C2CC3CC(C2)CC1C3 (centres undefined)	.	-1	-2	.	.	.
COc1ccc(-c2ccc3c(N)c(C(=O)c4cccc(OC)c4)sc3n2)cc1	-8	-3	29*	18	20	23
COCCNC(=O)CCCn1c(=O)c2ccccc2n(CC(=O)NCCC2=CCCCC2)c1=O	-2	0	-17	26	.	.
COc1ccc(N/N=C(/C)c2cnnc(-c3ccccc3)n2)cc1	.	3	1	.	.	.
COc1cc2nc(/C=C/c3ccc(N(C)C)cc3)sc2cc1SC	.	5.2*	52*	.	60*	67*
Cc1[nH]c2ccccc2c1/C=N/NC(=O)c1cc(-c2cccs2)[nH]n1	.	-1	28*	.	20	5
Cc1ccccc1NC(=O)/C=C/c1ccc([N+](=O)[O-])s1	.	1	34*	.	60*	62*
